Test results published in PubChem BioAssay AID651730 (NMMLSC, 2012).
Calls of active or inactive are those of the source. The rule behind the calls is not given here.

Test: V-ATPase regulators in yeast, S. cerevisiae, pHLuorin, powder sets 2-3, dose response (AID 651730)
Conditions: S. cerevisiae vacuolar pH, pHluorin fluorescence; series mostly up to 100 µM

outcome, inactive:
CN(C)C(=O)c1cccc(C(=O)Nc2ccccc2N2CCOCC2)c1
O=C(Nc1ccccc1N1CCOCC1)c1cc(C(F)(F)F)ccn1
N#Cc1cccc(C(=O)N2CCN(c3nc4ccc(F)cc4s3)CC2)c1
COCc1ccc(C(=O)N2CCN(c3nc4ccc(F)cc4s3)CC2)o1
CC(C)(C)c1ccc(C(=O)N2CCN(c3nc4ccc(F)cc4s3)CC2)o1
CN(C)Cc1ccc(C(=O)Nc2ccccc2N2CCOCC2)o1
O=C(Nc1ccccc1N1CCOCC1)c1cccc(C(F)(F)F)c1
O=C(Nc1ccccc1N1CCOCC1)c1cccc(C(F)(F)F)n1
NC(=O)c1cccc(C(=O)Nc2ccccc2N2CCOCC2)c1
O=C(c1cccc(Cl)n1)N1CCN(c2nc3ccc(F)cc3s2)CC1
CN(C)Cc1ccc(C(=O)N2CCN(c3nc4ccc(F)cc4s3)CC2)o1
Cc1cncc(C(=O)Nc2ccccc2N2CCOCC2)n1
